Experimental data reported in PubChem BioAssay AID1159506 (National Center for Advancing Translational Sciences (NCATS), 2015).
In all, about 59,000 sequences were measured (the read-out: median about -0.00055, lowest 2% from about -2 on). The sample as a whole holds a higher share of the lowest values than the screen did.

experiment: Identification of proteins required for the processing of the EWS-FLI1 nascent transcript; settings: TC32 Ewing sarcoma NR0B1-luc vs CMV-luc (EWS-FLI1 target promoter against control promoter), 48 h; screened at 20 nM (by protocol);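 note: robust z of luciferase light less the median z of siRNAs with the same seed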
Description: Ewing sarcoma (ES) cells depend on the EWS-FLI1 fusion transcription factor for cell survival. Using an assay of EWS-FLI1 activity and genome-wide siRNA screening we have identified proteins required for the processing of the EWS-FLI1 nascent transcript. Parallel genome-wide siRNA-mediated RNAi screens were conducted in Ewing sarcoma TC32 cell lines expressing a luciferase (luc) reporter protein driven by either the promoter of the EWS-FLI1 target gene NR0B1 (TC32-NR0B1-luc) or the CMV promoter (TC32-CMV-luc). Luciferase activity was assessed 48 hours post siRNA-transfection.
Twenty microl of serum-free media containing Lipofectamine RNAiMax (0.05 microl) was added to wells containing siRNA (0.8 pmol). Lipid and siRNA were allowed to complex for 45 min at ambient temperature before addition of 600 cells in RPMI-1640, 20% FBS to yield final transfection mixtures containing 20 nM siRNA in RPMI-1640, 10% FBS. Luciferase expression was measured using OneGlo (Promega, Madison, WI). The genome-wide screening campaign was conducted using Ambion's human genome library version 4.1 (Ambion, Austin TX). This library targets approximately 21000 human genes, three siRNAs per gene. Each siRNA is arrayed in an individual well of a 384-well plate. Parallel transfections were conducted in TC32-NR0B1-luc and TC32-CMV-luc cell lines and luciferase expression (OneGlo, Promega) was assayed 48 h later on a PerkinElmer Envision 2104 Multilabel plate reader (PerkinElmer, Waltham, MA). Qiagen's AllStars Negative control was incorporated on all screening plates for normalization (16 wells per plate). Qiagen, Germantown, MDsiGL4 was incorporated as a positive transfection control (16 wells per plate) on all plates. […] The raw luciferase data for the NR0B1- and CMV-luc screens were normalized and z-score-MAD transformed using standard methods (Chung et al., 2008). The miRNA-like seed sequence of every siRNA was determined and the median z-score for all siRNA sequences with the same seed sequence was calculated. This z-score was subtracted from the z-score associated with each siRNA with that seed sequence to generate a seed-adjusted z-score value (Z) that was used when the results for the three siRNAs corresponding to each gene were compared (Marine et al., 2012)

| Sequence | seed-corrected z-score |
| --- | --- |
| UUCUGCAAAGCGCCACAGG against SLC22A31 | -2.24 |
| UUCUCUUCUUUAGUCAGUG against SKA2P1 | -2.33 |
| AAUGAGGCAGGCAUGUUGG against PNMT | 1.18 |
| AUCUGUACAAAUCUCUUUG against ZNF140 | -0.593 |
| AUUCUUAAACGUGAUUUCC against NICN1 | 0.117 |
| UUCGAGACGAUUUCCAGUG against CMIP | -2.27 |
| UACAUAGCUGCAUAGACAC against PLPPR5 | -2.18 |
| UGCUGUAAAGUUUUAGUCC against SLC35A5 | -0.426 |
| AAGCUUUAUACUUUCCACC against OR7G3 | -0.496 |
| UACGUUCUGAAUCAAGAAG against DENND5A | -0.28 |
| UUCUGCCCAAGUACAAUGG against C16orf52 | -2.07 |
| UUCAUAAAGAGGAGGUACC against CLUH | 0.239 |
| UUCCUGCUGCGUACACUUC against KCNAB3 | -0.0212 |
| UACUCGUACACUUCCAUGC against THBS3 | 1.22 |
| UUAAGACAUAUCCUGGUGC against YY1AP1 | -2.26 |
| UUUGGUGACUGGACCGUUC against TRIM24 | -0.553 |
| AAAUGGUCCAGAAUCCAGC against FOXN2 | 0.634 |
| AUGCAAGUAACUGAGAUCG against CLEC14A | -1.2 |
| AACGGUAUUGAUGACAGCC against TMLHE | -0.307 |
| UCUGAGUUUUGAGCUGUCC against MST1R | -0.112 |
| UUCUUAUAUGUAGUACGGG against ZNF506 | -0.657 |
| UGCUGAAUGAGGUACGUGC against ZNF550 | -0.438 |

| Sequence | seed-corrected z-score |
| --- | --- |
| UUUGAGGAAAGGAACUGCC against FAM228A | 0.28 |
| UCUCUUUCCUCUGCGUGCG against GDF7 | -2.92 |
| AUGCUUACAAGAUCUUGUC against USP44 | -0.0422 |
| UCUGUGAGGAAUGCUGUCC against RFT1 | -2.48 |
| UGUUCUAUGAGGCAAGAUG against ZGRF1 | 0.286 |
| UUAGCUCCAAGUCUUGCAG against HDLBP | 0.263 |
| UCCGUUUCCACAUGGUCGC against TEKT4 | 0.747 |
| UACGUAGUCGUCAUCAUCU against FAM83G | -0.453 |
| UUUGGUAACCUCUAGGUGC against RUFY2 | 0.0818 |
| UUUAGAGCGAGUGGUUAGC against PPHLN1 | 0.884 |
| AUUGGUAGAACAAAGUUCC against PRELID3A | 0.478 |
| UACCGUGACAAAAUAAGUG against LOC728175 | 0.818 |
| AAAGUGAUUCCCACAGCUG against CCS | 1.5 |
| UUUGUUUGCACCAGUUGUC against OTUD1 | 0.434 |
| AAAAGAUGCCCAUUCAUUG against DCDC2C | 1.89 |
| UCUCGAACCUGGAGAAUGC against FAM109B | 0.134 |
| UUAAACUUCACGUUGUCCU against RPL38 | -2.01 |
| UGUCAAAUGAAAUUCCUUC against DHX38 | -0.779 |
| UCAGGUAGCAGGGUAUUGG against LTA4H | -0.0663 |
| UAAGGUGUGAACUAUAAGG against ZNF267 | -0.0939 |
| UUCAUUGCGAUUAGCCUGC against ANXA13 | -0.522 |
| AAGCUUUUCGUAGUCCUCA against NMRAL1 | 0.164 |

| Sequence | seed-corrected z-score |
| --- | --- |
| UUGGUGAAUAGUCUCUUUC against RPS2P45 | -0.275 |
| UGCUCGAAAACAACCUUCU against TPI1 | 0.853 |
| UUCAUGUGAACUUACAGUU against UQCRHL | 0.0588 |
| UAUAGUCUGCGUAGAGUUC against BSCL2 | 0.905 |
| UUCCCGUAAACUUUCUCGC against KLF13 | 0.162 |
| UUCGCAUUGCUUCUAACUC against UACA | 0.538 |
| UUCUGGUCGAGAGCAUCUG against MAGEB16 | -2.42 |
| UUAGGGCUUGGUAUAGAGG against ST18 | 0.568 |
| UUUGUUAGGAGCUUGUAGG against C1GALT1C1 | 1.55 |
| UCAUAAGUCAGGGUAUGCC against MPTX1 | -3.31 |
| UGCUGCUUCCCUAAGAUCC against ATG4A | 0.243 |
| UAUCUAGUAGUAGUUCACC against CAB39 | 0.229 |
| UAUGGAGCAGGUAAUAGAG against ZNF311 | 0.514 |
| UAUGUAACUUUGAUGAGAG against CEACAM22P | 0.0194 |
| UCCGCAGUUCCUUAAGUGG against LOC401589 | 0.0579 |
| AUCCGGUACACCAUGUGGU against CYTH2 | -0.326 |
| UAGGCGAUGAAGAGCGUGC against MC1R | 0.184 |
| UUGUCUAGAAGAAUUGUCG against TTC3 | -0.75 |
| UGACAUACUUCGUAAGUCC against ERLEC1 | 0.555 |
| AUGGUAGACACCUUAGUUC against RPL7P23 | -2.39 |
| UCGUGAUUACGUUAAGUGC against CCNH | 0.304 |
| AGCAUUGUAAGUGACGUGC against KCNN2 | -2.24 |
